Several values for one entry are separate records, joined by “and”; a condition that tells them apart may be missing. Identical values can stand only once. Compounds without any hit were thinned out: in the full panel of roughly 83,000, 20% have a hit.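 Single-dose data. Exposure time 48 hours. Values below 10 considered active.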 Activity calls are given as the source filed them.

Among the test systems are DU-145 prostate; K-562 leukemia; MALME-3M melanoma; MDA-MB-231 breast; RXF 393 renal; SF-268 CNS; SF-295 CNS; SF-539 CNS; UACC-257 melanoma; M14 melanoma; HCT-15 colon; HT29 colon; SNB-75 CNS; SNB-19 CNS; U251 CNS; PC-3 prostate; SK-MEL-5 melanoma; UACC-62 melanoma; SK-MEL-28 melanoma; LOX IMVI melanoma.
Test in all cases: NCI-60 one-dose screen, 48 h (100 = growth as untreated, 0 = no growth, -100 = all killed)
Common to all, as to conditions: 10 µM unless noted

As to `O=C(CC1(O)C(=O)Nc2c(Cl)ccc(Cl)c21)c1ccc(Cl)cc1Cl` (configuration not stated), the growth with DU-145 prostate was 103% (inactive); in the test on K-562 leukemia, 93.6% (inactive); in the test on MALME-3M melanoma it was 100% (inactive); in the test with MDA-MB-231 breast, 109% (inactive); with RXF 393 renal, 94.5% (inactive); in the test with SF-268 CNS, 97.4% (inactive). Further, the growth in the test on SF-295 CNS is 100% (inactive); in the test on SF-539 CNS, 103% (inactive); in the test with UACC-257 melanoma, 78.8% (inactive); in the test on M14 melanoma, 89.2% (inactive); in the test on HCT-15 colon, 101% (inactive); in the test on HT29 colon, 90.3% (inactive). In addition, the growth with SNB-75 CNS was 70.1% (inactive); in the test with SNB-19 CNS, 107% (inactive); with U251 CNS, 96.4% (inactive); with PC-3 prostate, 81% (inactive); in the test with SK-MEL-5 melanoma it was 100% (inactive); with UACC-62 melanoma, 97.8% (inactive). Moreover, the growth in the test on SK-MEL-28 melanoma is 109% (inactive).
With `COC(=O)c1nc(=S)[nH]c(C(=O)OC)c1C(=O)c1ccc2ccccc2c1`, the growth in the test on DU-145 prostate was 110% (inactive); with K-562 leukemia, 102% (inactive); with MALME-3M melanoma, 94.5% (inactive); in the test with MDA-MB-231 breast, 90.4% (inactive); in the test with RXF 393 renal, 99.6% (inactive); in the test on SF-268 CNS, 102% (inactive). Besides, the growth in the test with SF-295 CNS was 98.6% (inactive); in the test on SF-539 CNS, 92.5% (inactive); in the test on UACC-257 melanoma it was 112% (inactive); in the test on M14 melanoma, 112% (inactive); with HCT-15 colon it was 99.2% (inactive); in the test on HT29 colon, 112% (inactive). For the same compound, the growth in the test with SNB-75 CNS was 84.5% (inactive); in the test with SNB-19 CNS, 94.7% (inactive); in the test on U251 CNS it was 97.6% (inactive); with PC-3 prostate, 93.5% (inactive); in the test on SK-MEL-5 melanoma, 98.9% (inactive); in the test with UACC-62 melanoma it was 89.4% (inactive). Also, the growth with SK-MEL-28 melanoma is 106% (inactive).
For the compound `O=C(O)c1ccc2c3c(ncnc13)-c1ccccc1C2=O`, the growth with DU-145 prostate was -100% (active); in the test on K-562 leukemia it was 74.5% (inactive); in the test with MALME-3M melanoma, -68.6% (active); with MDA-MB-231 breast, 89.6% (inactive); in the test with RXF 393 renal, 73.5% (inactive); in the test on SF-268 CNS it was 90% (inactive). The growth is 62.3% (inactive) in the test with SF-295 CNS; 63.1% (inactive) in the test with SF-539 CNS; 37.8% (inactive) in the test with UACC-257 melanoma; -59% (active) in the test with M14 melanoma; 26.8% (inactive) with HCT-15 colon; 59.2% (inactive) in the test on HT29 colon. Besides, the growth in the test on SNB-75 CNS is 20.2% (inactive); in the test with SNB-19 CNS, 38.1% (inactive); in the test on U251 CNS, 60.6% (inactive); in the test with SK-MEL-5 melanoma it was -69.3% (active); in the test on UACC-62 melanoma, 12.6% (inactive); with LOX IMVI melanoma, 21.5% (inactive). In addition, the growth in the test with SK-MEL-28 melanoma is 29.8% (inactive).
Regarding `CCCCCCCCCCCCCCNCc1ccccc1`, the growth in the test with DU-145 prostate is 81% (inactive); with K-562 leukemia, 23.8% (inactive); with MALME-3M melanoma, 92.6% (inactive); with MDA-MB-231 breast, 54.4% (inactive); in the test with RXF 393 renal, 82.3% (inactive); in the test with SF-268 CNS it was 94.7% (inactive). Moreover, the growth is 97.7% (inactive) in the test with SF-295 CNS; 83.2% (inactive) with SF-539 CNS; 99.4% (inactive) in the test on UACC-257 melanoma; 81.8% (inactive) in the test with M14 melanoma; 45.6% (inactive) in the test on HCT-15 colon; 26.1% (inactive) in the test with HT29 colon. Also, the growth in the test with SNB-75 CNS was 82.7% (inactive); with SNB-19 CNS it was 85.6% (inactive); in the test on U251 CNS, 57.6% (inactive); in the test on SK-MEL-5 melanoma it was 62.4% (inactive); in the test with UACC-62 melanoma it was 99.1% (inactive); in the test on SK-MEL-28 melanoma it was 82.4% (inactive).
As for `CCCCCCCCCCCCCCCCCCOP(=O)([O-])OC1CC[N+](C)(C)CC1`, the growth is 54.2% (inactive) and 25.3% (inactive) in the test on DU-145 prostate; 30.3% (inactive) and 20.7% (inactive) in the test on K-562 leukemia; 69.7% (inactive) and 16.3% (inactive) with MALME-3M melanoma; 11% (inactive) and -10.4% (active) with MDA-MB-231 breast; -49% (active) and 41.2% (inactive) in the test with RXF 393 renal; 38.9% (inactive) and 13.7% (inactive) with SF-268 CNS. Also, the growth is 19.5% (inactive) and 0.462% (active) in the test with SF-295 CNS; 36.3% (inactive) and 4.21% (active) with SF-539 CNS; 45.4% (inactive) and 19% (inactive) with UACC-257 melanoma; -33.9% (active) and -72.8% (active) in the test with M14 melanoma; -50% (active) and -67.9% (active) with HCT-15 colon; 2.35% (active) and -29.9% (active) in the test with HT29 colon. For the same compound, the growth was 10.6% (inactive) and -41.7% (active) with SNB-75 CNS; -29.2% (active) and -65.1% (active) in the test on SNB-19 CNS; -35.1% (active) and -68.1% (active) in the test on U251 CNS; 38.7% (inactive) and 20% (inactive) in the test on SK-MEL-5 melanoma; 25.3% (inactive) and 37.2% (inactive) in the test with UACC-62 melanoma; 11.4% (inactive) and -3.66% (active) in the test with LOX IMVI melanoma. For the same compound, the growth in the test with SK-MEL-28 melanoma was 57.3% (inactive).
`COc1ccccc1OC(=O)Oc1ccccc1OC`: the growth in the test on DU-145 prostate is 112% (inactive) and 96% (inactive); in the test on K-562 leukemia it was 125% (inactive) and 104% (inactive); with MALME-3M melanoma, 94.8% (inactive) and 98.5% (inactive); in the test on MDA-MB-231 breast, 103% (inactive) and 107% (inactive); in the test with RXF 393 renal it was 102% (inactive) and 113% (inactive); in the test on SF-268 CNS, 111% (inactive) and 94.9% (inactive). Besides, the growth in the test on SF-295 CNS is 106% (inactive) and 103% (inactive); with SF-539 CNS, 121% (inactive) and 103% (inactive); with UACC-257 melanoma, 97.6% (inactive) and 115% (inactive); in the test on M14 melanoma, 103% (inactive) and 99.7% (inactive); in the test on HCT-15 colon, 110% (inactive) and 95.2% (inactive); in the test with HT29 colon it was 102% (inactive) and 95.7% (inactive). Besides, the growth with SNB-75 CNS was 97.8% (inactive) and 90.8% (inactive); with SNB-19 CNS it was 104% (inactive); with U251 CNS, 111% (inactive) and 106% (inactive); in the test with SK-MEL-5 melanoma, 100% (inactive); in the test on UACC-62 melanoma it was 100% (inactive) and 96.4% (inactive); in the test on LOX IMVI melanoma it was 107% (inactive) and 95% (inactive). Besides, the growth in the test with SK-MEL-28 melanoma is 110% (inactive) and 106% (inactive).
`Oc1c(Br)c(Br)c(O)c(Br)c1Br`: the growth was 112% (inactive) in the test on DU-145 prostate; 7.81% (active) in the test with K-562 leukemia; 56.5% (inactive) with MALME-3M melanoma; 116% (inactive) in the test with MDA-MB-231 breast; 12.5% (inactive) in the test on RXF 393 renal; 108% (inactive) in the test with SF-268 CNS. Further, the growth with SF-295 CNS was 107% (inactive); in the test with SF-539 CNS, 119% (inactive); in the test with UACC-257 melanoma, 117% (inactive); in the test on M14 melanoma, 110% (inactive); in the test with HCT-15 colon, 11% (inactive); in the test on HT29 colon, 129% (inactive). Also, the growth with SNB-75 CNS was 120% (inactive); in the test on SNB-19 CNS, 106% (inactive); in the test on U251 CNS, 114% (inactive); in the test on SK-MEL-5 melanoma, 102% (inactive); in the test on UACC-62 melanoma it was 93.3% (inactive); with LOX IMVI melanoma, 90.9% (inactive). Also, the growth in the test with SK-MEL-28 melanoma is 92.8% (inactive).
